Experiments:
Conditions in all cases: concentration: 10 µM; 24 h
HCC1569 [1] = experiment: cell number relative to DMSO (% of DMSO); higher = more cells (less growth inhibition / toxicity)
Summary of the method: (§1)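 After 24 h at 37 °C with compounds at 10 µM, in triplicate, HCC1569 and TDF cells were fixed with 3.7% formaldehyde. Immunostaining used a rabbit anti-H1.0 antibody and an AlexaFluor 647 secondary, with DAPI, and six fields per well were imaged at ×10. H1.0 nuclear intensity or cell number is presented as percent of the plate control, from the median of replicates, with HCC1569 values smoothed for positional effects.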

TDF [2] = experiment: as above
Summary of the method: as §1

TDF [3] = experiment: H1.0 immunofluorescence intensity relative to DMSO (% of DMSO); higher = stronger H1.0 induction, active = 120 or more
Summary of the method: as §1

HCC1569 [4] = experiment: H1.0 immunofluorescence intensity relative to DMSO (% of DMSO); higher = stronger H1.0 induction, active = 140 or more
Summary of the method: as §1
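Throughout, for H1.0 immunofluorescence intensity relative to DMSO: TDF is a line of transformed human dermal fibroblasts of mesenchymal origin.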
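Throughout, for cell number relative to DMSO: TDF denotes transformed human dermal fibroblasts of mesenchymal origin.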

Row | Compound | cell number (HCC1569 [1]) | cell number (TDF [2]) | H1.0 immunofluorescence intensity (TDF [3]) | H1.0 immunofluorescence intensity (HCC1569 [4])
1 | COc1cc2ncnc(Nc3ccc(O)c(Br)c3)c2cc1OC [JAK3 Inhibitor II] | 88.7 | 115 | 83.8 (inactive) | 127 (inactive)
2 | O=C(OC1Cc2c(O)cc(O)cc2OC1c1cc(O)c(O)c(O)c1)c1cc(O)c(O)c(O)c1 (stereo unspecified) [Epigallocatechin gallate] | 105 | 97 | 94.8 (inactive) | 100 (inactive)
3 | CC1CCC2(C(=O)O)CCC3(C)C(=CCC4C5(C)CC(O)C(O)C(C)(CO)C5C(O)CC43C)C2C1C (stereo unspecified) [Madecassic acid] | 105 | 102 | 91.6 (inactive) | 91.7 (inactive)
4 | CCCCNc1ncc(C(=O)NCc2ccc(-n3ccnc3)cc2)c(NC2CCC(O)CC2)n1 (stereo unspecified) | 65.8 | 63.4 | 118 (inactive) | 104 (inactive)
5 | Nc1ccc(N2C(=O)c3ccccc3C2=O)c(Cl)c1 [N-(4-Amino-2-chlorophenyl)phthalimide] | 103 | 107 | 94.3 (inactive) | 100 (inactive)
6 | CC(C)NNC(=O)c1ccncc1.O=P(O)(O)O [Iproniazid phosphate] | 116 | 119 | 93.8 (inactive) | 85 (inactive)
7 | O=C1CCN(c2ccccc2)N1 [Phenidone] | 106 | 97.6 | 92.2 (inactive) | 98.8 (inactive)
8 | Cc1c(OCC(F)(F)F)ccnc1CS(=O)c1nc2ccccc2[nH]1 (stereo unspecified) [Lansoprazole] | 96.3 | 108 | 90.1 (inactive) | 104 (inactive)
9 | Cn1c(=O)c2[nH]c(-c3ccc(S(=O)(=O)O)cc3)nc2n(C)c1=O [8-(p-Sulfophenyl)theophylline] | 101 | 109 | 93.8 (inactive) | 89 (inactive)
